Measured values from the supplement of paper PMC10849652.
Of roughly 8,800 targets only a part is listed; those with a hit were picked by preference. About 0.5% of all pairs of compound and target were hits.

Assays:
Test in all cases: log2 fold change, soluble protein after heating vs DMSO (PISA); higher = thermal stabilisation; K562 lysate, 10 uM; active = over 0.2 and 3.5 SD of the protein, either way, in both replicates (recomputed)
vemurafenib = compound: CCCS(=O)(=O)Nc1ccc(F)c(C(=O)c2c[nH]c3ncc(-c4ccc(Cl)cc4)cc23)c1F [vemurafenib]
How it was run: (§1)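 K562 pellets were dounce-homogenised in PBS pH 7.4 containing 1 mM MgCl2, and the crude extract, at 1 mg/mL protein, was exposed to 10 μM compound for 30 min. Aliquots were heated for 3 min across 48°C-58°C, pooled, brought to 0.5% NP-40 at 4°C and spun at 21,000xg for 90 min, with the supernatant taken as soluble protein. TMTpro 16plex LC-MS/MS with equalised channel sums quantified that protein. Values are log-two fold changes in thermal stability relative to solvent controls, taken from duplicates.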

[1] = compound: CCCS(=O)(=O)Nc1ccc(F)c(C(=O)c2c[nH]c3ncc(Cl)cc23)c1F
How it was run: as §1

barasertib = compound: CCN(CCCOc1ccc2c(Nc3cc(CC(=O)Nc4cccc(F)c4)[nH]n3)ncnc2c1)CCOP(=O)(O)O [barasertib]
How it was run: as §1

[2] = compound: CC[C@@H]1C(=O)N(C)c2cnc(Nc3ccc(C(=O)NC4CCN(C)CC4)cc3OC)nc2N1C1CCCC1
How it was run: as §1

volasertib = compound: CC[C@@H]1C(=O)N(C)c2cnc(Nc3ccc(C(=O)N[C@H]4CC[C@H](N5CCN(CC6CC6)CC5)CC4)cc3OC)nc2N1C(C)C [volasertib]
How it was run: as §1

[3] = compound: CCn1c(C(=O)N(C2CC2)C2CC2)cc2c3c(ncn3C)c(Nc3cc(C)n(C)n3)nc21
How it was run: as §1

[4] = compound: CCn1cc(-c2ccnc3[nH]c(-c4cccc(CN(C)C)c4)cc23)c(-c2ccc(NC(=O)N(C)C)cc2)n1
How it was run: as §1

[5] = compound: CN1CCC(CNc2ccc3ncc(-c4cccc(OC(F)(F)F)c4)n3n2)CC1
How it was run: as §1

saracatinib = compound: CN1CCN(CCOc2cc(OC3CCOCC3)c3c(Nc4c(Cl)ccc5c4OCO5)ncnc3c2)CC1 [saracatinib]
How it was run: as §1

sotrastaurin = compound: CN1CCN(c2nc(C3=C(c4c[nH]c5ccccc45)C(=O)NC3=O)c3ccccc3n2)CC1 [sotrastaurin]
How it was run: as §1

Measured: log2 fold change

PRKCSH (UniProt K7ELL7)
inactive: vemurafenib 0.089 | [1] 0.02 | barasertib -0.037 | [2] 0.186 | volasertib -0.04 | [3] 0.013 | [4] 0.217 | [5] -0.008 | saracatinib -0.011 | sotrastaurin -0.015

PDE2A (UniProt O00408)
inactive: [1] -0.015 | barasertib -0.015 | [2] -0.215 | volasertib 0.041 | [3] -0.173 | [4] -0.135 | [5] 0.023 | saracatinib -0.042 | sotrastaurin 0.039
active: vemurafenib 0.374

PHKA1 (UniProt P46020)
UniProt P46020, sequence (P46020 whole entry, looked up): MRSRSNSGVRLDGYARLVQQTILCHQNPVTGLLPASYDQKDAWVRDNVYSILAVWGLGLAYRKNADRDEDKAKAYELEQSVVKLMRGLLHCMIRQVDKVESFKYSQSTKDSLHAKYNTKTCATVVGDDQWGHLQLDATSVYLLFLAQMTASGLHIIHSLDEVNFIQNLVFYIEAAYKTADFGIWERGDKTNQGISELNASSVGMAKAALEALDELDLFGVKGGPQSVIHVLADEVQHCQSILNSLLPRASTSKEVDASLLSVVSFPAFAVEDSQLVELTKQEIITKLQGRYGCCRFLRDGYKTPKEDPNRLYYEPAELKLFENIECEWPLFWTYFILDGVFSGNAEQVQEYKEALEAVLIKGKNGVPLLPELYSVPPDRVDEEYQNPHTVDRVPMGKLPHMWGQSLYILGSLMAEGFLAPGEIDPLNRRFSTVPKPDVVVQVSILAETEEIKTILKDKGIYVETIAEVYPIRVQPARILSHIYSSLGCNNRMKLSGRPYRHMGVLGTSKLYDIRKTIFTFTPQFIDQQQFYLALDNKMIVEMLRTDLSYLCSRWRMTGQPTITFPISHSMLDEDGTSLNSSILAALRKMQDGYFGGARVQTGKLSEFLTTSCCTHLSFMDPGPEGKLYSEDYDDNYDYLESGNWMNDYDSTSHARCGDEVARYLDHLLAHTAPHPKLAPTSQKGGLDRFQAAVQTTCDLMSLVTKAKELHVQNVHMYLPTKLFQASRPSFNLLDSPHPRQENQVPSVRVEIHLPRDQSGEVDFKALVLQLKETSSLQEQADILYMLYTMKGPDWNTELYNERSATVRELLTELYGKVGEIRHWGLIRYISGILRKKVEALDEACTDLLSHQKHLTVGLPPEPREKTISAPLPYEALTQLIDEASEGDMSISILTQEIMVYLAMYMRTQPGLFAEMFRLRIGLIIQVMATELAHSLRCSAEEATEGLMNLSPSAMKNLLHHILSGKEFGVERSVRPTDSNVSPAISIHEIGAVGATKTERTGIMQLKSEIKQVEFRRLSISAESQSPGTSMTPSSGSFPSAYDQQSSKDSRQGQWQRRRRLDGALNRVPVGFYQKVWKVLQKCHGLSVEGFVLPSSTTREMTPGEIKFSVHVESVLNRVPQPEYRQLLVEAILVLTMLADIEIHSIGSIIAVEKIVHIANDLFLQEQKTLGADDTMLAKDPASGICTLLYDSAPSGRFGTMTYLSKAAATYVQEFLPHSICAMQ
inactive: vemurafenib -0.021 | [1] 0.009 | barasertib 0.089 | [2] 0.044 | volasertib -0.074 | [3] 0.074 | [4] -0.067 | [5] 0.079 | saracatinib -0.009 | sotrastaurin -0.019

PUS1 (UniProt Q9Y606)
inactive: vemurafenib 0.026 | [1] 0.002 | barasertib 0.055 | [2] -0.086 | volasertib -0.077 | [3] 0.028 | [4] -0.058 | [5] -0.02 | saracatinib 0.035 | sotrastaurin -0.027

PTGR2 (UniProt Q8N8N7)
inactive: vemurafenib -0.029 | [1] 0.04 | barasertib -0.022 | [2] 0.056 | volasertib -0.039 | [3] 0.069 | [4] 0.012 | [5] 0.092 | saracatinib -0.021 | sotrastaurin 0.1

POLR3E (UniProt Q9NVU0)
inactive: vemurafenib 0.011 | [1] 0.02 | barasertib 0.003 | [2] 0.018 | volasertib -0.004 | [3] -0.012 | [4] 0.035 | [5] 0.012 | saracatinib 0.017 | sotrastaurin 0.048

PI4K2A (UniProt Q9BTU6)
inactive: vemurafenib -0.025 | [1] 0.037 | barasertib 0.041 | [2] -0.009 | volasertib -0.027 | [3] 0.004 | [4] 0.019 | [5] 0.042 | saracatinib -0.037 | sotrastaurin 0.102

POLD3 (UniProt Q15054)
inactive: vemurafenib 0.003 | [1] -0.005 | barasertib 0.004 | [2] -0.014 | volasertib -0.045 | [3] -0.013 | [4] 0.009 | [5] -0.03 | saracatinib 0.028 | sotrastaurin -0.01

PFAS (UniProt O15067)
UniProt O15067, sequence (O15067 whole entry, looked up): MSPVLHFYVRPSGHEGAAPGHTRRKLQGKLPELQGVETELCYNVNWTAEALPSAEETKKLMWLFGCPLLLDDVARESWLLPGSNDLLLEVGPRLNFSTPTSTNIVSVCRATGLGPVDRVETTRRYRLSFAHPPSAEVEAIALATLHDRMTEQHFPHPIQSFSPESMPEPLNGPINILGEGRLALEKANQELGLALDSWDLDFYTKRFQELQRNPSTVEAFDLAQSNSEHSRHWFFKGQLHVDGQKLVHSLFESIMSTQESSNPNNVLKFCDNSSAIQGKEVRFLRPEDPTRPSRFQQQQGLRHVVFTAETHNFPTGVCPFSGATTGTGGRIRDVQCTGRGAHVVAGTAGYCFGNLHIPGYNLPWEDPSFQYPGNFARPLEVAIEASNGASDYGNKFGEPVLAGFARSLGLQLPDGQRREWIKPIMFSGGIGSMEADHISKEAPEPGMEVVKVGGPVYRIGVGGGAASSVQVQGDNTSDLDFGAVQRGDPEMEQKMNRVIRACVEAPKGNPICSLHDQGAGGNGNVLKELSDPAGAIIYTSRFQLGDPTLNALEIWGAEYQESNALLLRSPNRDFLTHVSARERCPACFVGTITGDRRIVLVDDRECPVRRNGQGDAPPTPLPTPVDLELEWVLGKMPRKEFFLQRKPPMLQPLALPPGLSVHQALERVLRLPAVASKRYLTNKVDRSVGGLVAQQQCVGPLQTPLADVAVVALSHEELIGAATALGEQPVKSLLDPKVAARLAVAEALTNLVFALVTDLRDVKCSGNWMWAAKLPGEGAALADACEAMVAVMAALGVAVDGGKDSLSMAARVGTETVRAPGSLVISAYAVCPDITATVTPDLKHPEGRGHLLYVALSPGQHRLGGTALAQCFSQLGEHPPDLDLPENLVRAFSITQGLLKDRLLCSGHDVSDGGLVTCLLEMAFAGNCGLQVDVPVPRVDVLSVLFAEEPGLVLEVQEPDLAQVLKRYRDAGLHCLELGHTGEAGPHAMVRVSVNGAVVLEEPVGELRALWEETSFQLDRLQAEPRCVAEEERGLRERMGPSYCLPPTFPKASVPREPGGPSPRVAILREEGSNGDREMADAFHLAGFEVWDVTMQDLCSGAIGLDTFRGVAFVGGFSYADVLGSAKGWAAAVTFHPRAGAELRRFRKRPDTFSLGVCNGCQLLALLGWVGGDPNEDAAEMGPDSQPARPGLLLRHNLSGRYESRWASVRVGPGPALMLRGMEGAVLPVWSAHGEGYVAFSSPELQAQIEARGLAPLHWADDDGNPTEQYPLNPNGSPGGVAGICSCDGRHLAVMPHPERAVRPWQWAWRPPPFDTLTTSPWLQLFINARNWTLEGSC
inactive: vemurafenib 0.029 | [1] 0.023 | barasertib 0.015 | [2] -0.048 | volasertib -0.091 | [3] 0 | [4] -0.023 | [5] 0.001 | saracatinib -0.013 | sotrastaurin -0.015

PITRM1 isoform 2 (UniProt Q5JRX3)
inactive: vemurafenib -0.026 | [1] 0.001 | barasertib -0.01 | [2] -0.018 | volasertib 0.127 | [3] -0.008 | [4] 0.07 | [5] -0.048 | saracatinib -0.021 | sotrastaurin 0.007

PDCD6IP isoform 2 (UniProt Q8WUM4)
inactive: vemurafenib -0.018 | [1] -0.005 | barasertib -0.008 | [2] -0.036 | volasertib -0.022 | [3] 0.032 | [4] 0.071 | [5] -0.054 | saracatinib 0.011 | sotrastaurin 0.003

PTPN7 isoform 3 (UniProt P35236)
inactive: vemurafenib 0.016 | [1] 0.06 | barasertib 0.026 | [2] -0.025 | volasertib -0.06 | [3] 0.063 | [4] -0.076 | [5] 0.124 | saracatinib 0.005 | sotrastaurin 0.015

PDXDC1 (UniProt Q6P996)
inactive: vemurafenib -0.005 | [1] -0.02 | barasertib 0.008 | [2] 0.03 | volasertib -0.059 | [3] -0.004 | [4] -0.031 | [5] -0.067 | saracatinib -0.005 | sotrastaurin 0.015

PTP4A1 (UniProt Q93096)
inactive: vemurafenib -0.006 | [1] -0.029 | barasertib -0.041 | [2] 0.017 | volasertib 0.036 | [3] 0.019 | [4] 0.177 | [5] -0.05 | saracatinib 0.001 | sotrastaurin 0

PPM1H (UniProt Q9ULR3)
inactive: vemurafenib 0.066 | [1] -0.001 | barasertib 0 | [2] 0.103 | volasertib 0.025 | [3] 0 | [4] -0.079 | [5] 0.041 | saracatinib -0.062 | sotrastaurin 0.022

PMPCA (UniProt Q10713)
inactive: vemurafenib 0.047 | [1] 0.037 | barasertib -0.014 | [2] -0.039 | volasertib -0.031 | [3] -0.025 | [4] -0.017 | [5] 0.233 | saracatinib -0.024 | sotrastaurin 0.006

PCIF1 (UniProt Q9H4Z3)
inactive: vemurafenib 0.03 | [1] -0.012 | barasertib 0.088 | [2] 0.023 | volasertib 0.005 | [3] 0.029 | [4] -0.223 | [5] 0.011 | saracatinib -0.001 | sotrastaurin -0.036

PHOSPHO2 (UniProt Q8TCD6)
UniProt Q8TCD6, sequence (Q8TCD6 whole entry, looked up): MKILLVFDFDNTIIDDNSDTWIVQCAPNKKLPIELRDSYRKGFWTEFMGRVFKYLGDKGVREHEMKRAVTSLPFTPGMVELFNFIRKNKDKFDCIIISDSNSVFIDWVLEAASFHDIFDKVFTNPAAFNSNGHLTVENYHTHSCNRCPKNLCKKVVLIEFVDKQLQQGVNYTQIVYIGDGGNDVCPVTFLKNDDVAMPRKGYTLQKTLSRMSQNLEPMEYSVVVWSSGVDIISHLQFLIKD
inactive: vemurafenib -0.023 | [1] -0.026 | barasertib 0.047 | [2] 0.232 | volasertib 0.019 | [3] 0.003 | [4] -0.084 | [5] 0.001 | saracatinib -0.023 | sotrastaurin 0.039

PLA2G4B isoform 6 (UniProt P0C869)
UniProt P0C869, sequence (P0C869 whole entry, looked up): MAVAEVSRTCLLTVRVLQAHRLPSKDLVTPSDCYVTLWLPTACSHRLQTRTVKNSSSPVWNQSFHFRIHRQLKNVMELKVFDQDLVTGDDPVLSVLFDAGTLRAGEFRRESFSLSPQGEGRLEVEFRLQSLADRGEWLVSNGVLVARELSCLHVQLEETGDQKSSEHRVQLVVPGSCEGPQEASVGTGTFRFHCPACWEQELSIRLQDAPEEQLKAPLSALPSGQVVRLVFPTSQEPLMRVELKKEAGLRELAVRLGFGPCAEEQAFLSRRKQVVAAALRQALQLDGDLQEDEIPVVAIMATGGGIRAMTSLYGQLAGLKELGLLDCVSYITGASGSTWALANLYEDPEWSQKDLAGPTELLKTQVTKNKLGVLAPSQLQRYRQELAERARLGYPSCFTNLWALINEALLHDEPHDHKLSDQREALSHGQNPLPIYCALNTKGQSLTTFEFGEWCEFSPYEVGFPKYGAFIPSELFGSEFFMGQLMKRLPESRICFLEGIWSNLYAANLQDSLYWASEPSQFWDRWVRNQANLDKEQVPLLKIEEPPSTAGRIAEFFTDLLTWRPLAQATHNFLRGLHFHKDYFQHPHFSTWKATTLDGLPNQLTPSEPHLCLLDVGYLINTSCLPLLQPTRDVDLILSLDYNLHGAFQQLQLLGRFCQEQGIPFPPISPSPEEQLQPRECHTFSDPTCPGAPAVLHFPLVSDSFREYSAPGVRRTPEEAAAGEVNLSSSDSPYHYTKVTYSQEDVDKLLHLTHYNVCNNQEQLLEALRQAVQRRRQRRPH
inactive: vemurafenib 0.05 | [1] 0.069 | barasertib 0.002 | [2] 0.144 | volasertib 0.018 | [3] -0.191 | [4] 0.034 | [5] -0.014 | saracatinib 0.101 | sotrastaurin -0.168

PI4K2B (UniProt Q8TCG2)
inactive: vemurafenib -0.003 | [1] -0.006 | barasertib 0.023 | [2] 0.07 | volasertib -0.032 | [3] -0.062 | [4] 0.081 | [5] 0.121 | saracatinib -0.009 | sotrastaurin 0.132

PRMT5 (UniProt O14744)
UniProt O14744, sequence (O14744 whole entry, looked up): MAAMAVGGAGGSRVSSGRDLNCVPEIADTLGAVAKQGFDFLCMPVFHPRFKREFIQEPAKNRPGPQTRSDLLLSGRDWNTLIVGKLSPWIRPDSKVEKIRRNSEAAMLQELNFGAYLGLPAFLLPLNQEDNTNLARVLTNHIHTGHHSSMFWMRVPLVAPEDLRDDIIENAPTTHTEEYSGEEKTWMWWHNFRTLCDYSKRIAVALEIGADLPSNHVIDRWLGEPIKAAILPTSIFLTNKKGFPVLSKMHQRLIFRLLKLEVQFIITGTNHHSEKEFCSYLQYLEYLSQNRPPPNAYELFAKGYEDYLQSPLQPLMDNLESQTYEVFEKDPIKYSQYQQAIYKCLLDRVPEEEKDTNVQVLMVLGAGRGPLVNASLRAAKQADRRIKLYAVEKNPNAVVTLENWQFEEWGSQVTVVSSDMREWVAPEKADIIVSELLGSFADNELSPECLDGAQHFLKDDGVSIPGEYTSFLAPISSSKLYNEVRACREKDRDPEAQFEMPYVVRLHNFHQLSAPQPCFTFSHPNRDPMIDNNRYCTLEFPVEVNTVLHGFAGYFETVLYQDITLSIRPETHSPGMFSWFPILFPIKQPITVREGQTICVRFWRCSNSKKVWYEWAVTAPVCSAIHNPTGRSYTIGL
inactive: vemurafenib 0.006 | [1] -0.008 | barasertib -0.007 | [2] 0.02 | volasertib -0.007 | [3] -0.009 | [4] -0.067 | [5] 0.017 | saracatinib -0.032 | sotrastaurin 0.015

PTPN23 (UniProt Q9H3S7)
inactive: vemurafenib -0.008 | [1] 0 | barasertib 0.003 | [2] -0.006 | volasertib -0.042 | [3] 0.026 | [4] -0.017 | [5] 0.007 | saracatinib 0.008 | sotrastaurin -0.001

PIGO (UniProt Q8TEQ8)
inactive: vemurafenib -0.112 | [1] 0.109 | barasertib 0.064 | [2] 0.013 | volasertib -0.069 | [3] -0.081 | [4] -0.029 | [5] -0.043 | saracatinib -0.013
active: sotrastaurin -0.499

PPIL2 (UniProt Q13356)
inactive: vemurafenib 0.012 | [1] 0.015 | barasertib 0.035 | [2] -0.013 | volasertib -0.06 | [3] 0 | [4] -0.023 | [5] 0.016 | saracatinib -0.032 | sotrastaurin 0.024

PCF11 (UniProt O94913)
inactive: vemurafenib 0.042 | [1] 0.012 | barasertib 0.015 | [2] 0.02 | volasertib -0.029 | [3] -0.045 | [4] 0.081 | [5] -0.018 | saracatinib -0.003 | sotrastaurin 0.006

PLEKHF1 (UniProt Q96S99)
inactive: vemurafenib 0.019 | [1] -0.008 | barasertib 0.004 | [2] -0.004 | volasertib 0.002 | [3] 0.059 | [4] -0.062 | [5] 0.018 | saracatinib 0.007 | sotrastaurin -0.028

PLXNB2 (UniProt O15031)
inactive: vemurafenib 0.011 | [1] -0.007 | barasertib 0.008 | [2] 0.051 | volasertib -0.021 | [3] -0.003 | [4] -0.043 | [5] -0.019 | saracatinib 0.005 | sotrastaurin 0.024

PKP3 isoform 2 (UniProt Q9Y446)
UniProt Q9Y446, sequence (Q9Y446 whole entry, looked up): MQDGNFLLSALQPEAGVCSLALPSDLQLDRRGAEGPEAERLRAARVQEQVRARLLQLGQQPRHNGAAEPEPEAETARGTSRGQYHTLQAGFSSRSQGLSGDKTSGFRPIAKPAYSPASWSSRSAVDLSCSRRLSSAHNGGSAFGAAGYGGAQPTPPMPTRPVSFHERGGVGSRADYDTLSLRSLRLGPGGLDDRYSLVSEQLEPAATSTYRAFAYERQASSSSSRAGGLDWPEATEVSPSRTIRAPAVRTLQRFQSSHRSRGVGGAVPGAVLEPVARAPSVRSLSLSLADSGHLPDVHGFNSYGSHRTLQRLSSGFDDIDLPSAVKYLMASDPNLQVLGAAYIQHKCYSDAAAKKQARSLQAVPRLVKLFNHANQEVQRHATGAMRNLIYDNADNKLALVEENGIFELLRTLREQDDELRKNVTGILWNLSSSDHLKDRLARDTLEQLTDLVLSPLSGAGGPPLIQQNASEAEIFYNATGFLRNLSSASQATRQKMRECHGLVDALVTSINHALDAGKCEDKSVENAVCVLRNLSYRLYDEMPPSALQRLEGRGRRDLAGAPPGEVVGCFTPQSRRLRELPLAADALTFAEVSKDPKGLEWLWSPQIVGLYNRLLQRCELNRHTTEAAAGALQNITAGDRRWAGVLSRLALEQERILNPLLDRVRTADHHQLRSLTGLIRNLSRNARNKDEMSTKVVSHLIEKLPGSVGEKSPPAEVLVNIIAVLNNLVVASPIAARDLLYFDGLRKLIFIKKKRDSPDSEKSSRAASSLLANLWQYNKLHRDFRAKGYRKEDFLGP
inactive: vemurafenib -0.087 | [1] 0.05 | barasertib -0.01 | [2] 0.061 | volasertib -0.005 | [3] 0.05 | [4] 0.027 | [5] -0.088 | saracatinib -0.037 | sotrastaurin 0.001

PDCD4 (UniProt Q53EL6)
inactive: vemurafenib 0.014 | [1] 0.02 | barasertib 0.024 | [2] -0.023 | volasertib -0.03 | [3] 0.029 | [4] -0.029 | [5] -0.013 | saracatinib 0.009 | sotrastaurin 0.001

PPFIA2 (UniProt O75334)
inactive: vemurafenib 0.062 | [1] -0.018 | barasertib 0.054 | [2] 0.01 | volasertib 0.02 | [3] -0.127 | [4] -0.255 | [5] 0.146 | saracatinib -0.016 | sotrastaurin -0.05
